An excerpt weighted towards active compounds, which were near 2.4% of everything screened.
15-hLO-2 inh – blocks human 15-lipoxygenase 2 activity. AID 881. purified 15hLO-2, xylenol orange hydroperoxide absorbance. O15296. Potency, µM (series often up to 57.1 µM), without a hit: top-dose activity change, negative = inhibition, actives largely listed as inhibitors. hit rate 0.56% among 110,000; also: % is scaled to controls: 0 for no effect and ±100 for the full control effect; nearly all actives have a fitted effect of over 60% in size
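Purified human 15hLO-2 (50 nM final) preincubated with compounds 15 min at room temperature in 25 mM Hepes pH 7.5, 0.01% Triton X-100, then 45 uM arachidonic acid added for 90 min; hydroperoxide detected via ferrous/xylenol orange, 573/405 nm absorbance ratio.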
Casp1 inh – caspase-1 (human) inhibition, allosteric or competitive; P29466; Potency, µM (titrated, usually from 57.5 µM), for the others: at the top dose activity change, negative = inhibition, usual class: inhibitors; hit rate 0.03% among 75,000; Caspase-1 enzyme, Ac-WEHD-AFC fluorogenic rate;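 also: plate controls were vehicle for no effect and no substrate for full effect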
Tau filament bind – binds recombinant human tau filaments; P10636; recombinant tau filaments, thioflavin S fluorescence, 15 h; filaments grown with octadecylsulfate alongside compound; Potency, µM (top dose mostly 57.1 µM), for the others: at the top dose activity change, negative = inhibition; hit rate 2% among 71,000;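 also: % is scaled to controls: 0 for no effect and ±100 for the full control effect; actives lower thioflavin S fluorescence by blocking filaments or displacing dye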
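Read-out: ThS fluorescence, 450 nm excitation/510 nm emission; lower signal marks blocked filament formation or displaced dye. Tau at 1 uM with 30 uM ODS, 10 uM ThS, 5 mM DTT, 100 mM NaCl, 10 mM HEPES pH 7.4; 15 h, 37 C.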
Hsp90 Hop PPI – changes Hsp90-Hop TPR2A binding signal, up or down | Potency, µM (series often up to 57 µM), inactives show at the highest dose activity change, negative = inhibition | AlphaScreen TPR2A-His6 binding biotin-Hsp90 C-terminal peptide | hit rate 0.44% among 71,000; active = well fitted curve in either direction with a large enough effect; inconclusive = small, poorly fitted or top-dose-only effect, or another doubt; also: % is scaled to controls: 0 for no effect and ±100 for the full control effect
ALOX15 inhib – 15-hLO (ALOX15) enzyme inhibition; P16050; purified 15hLO-1, xylenol orange hydroperoxide absorbance; Potency, µM (doses to about 57.1 µM), for the others: at the highest dose activity change, negative = inhibition, actives largely listed as inhibitors; hit rate 1.4% among 74,000; AID 887; also: % is scaled to controls: 0 for no effect and ±100 for the full control effect; nearly all actives have a fitted effect of over 55% in size
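Purified human 15hLO-1 (40 nM) in 25 mM Hepes pH 7.5, 0.01% Triton X-100, preincubated 15 min RT with compound, then 50 uM arachidonic acid for 6 min. Hydroperoxide read by ferrous/xylenol orange, 30 min; 573/405 nm absorbance ratio gave progress.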
Casp7 inh – caspase-7 (human) inhibition, allosteric or competitive; P55210; recombinant caspase-7, Ac-DEVD-AFC fluorescence rate; Potency, µM (titrated, usually from 57.5 µM), for the others: top-dose activity change, negative = inhibition, hits mostly inhibitors; hit rate 0.02% among 75,000; active = well fitted inhibition curve with a large enough effect in the main read-out, with a control signal flat, not every such curve was filed as active; inconclusive = small, poorly fitted or top-dose-only effect, or a change in a side signal; also: % of control where 0% means no effect
Starred values were filed as active, the others as inactive; i = inactive; ? = inconclusive; nt = no result shown; ! = repeats disagree; [ ] = remark or other dose. Unless noted, calls follow the shape of the dose curve; as a rule, active = well fitted curve in the direction sought with a large enough effect; inconclusive = small, poorly fitted or top-dose-only effect, or another doubt; inactive = no such curve, though single readings can be large; an effect the other way counts as inactive or inconclusive. Potency is read from the fitted curve at half-maximal effect.

SMILES	15-hLO-2 inh	Casp1 inh	Tau filament bind	Hsp90 Hop PPI	ALOX15 inhib	Casp7 inh
CCOC(=O)c1nn(-c2ccc(OC)cc2)c(=O)c2c(N)scc12	-17%[11.4 µM]	?	16µM*	-13%	7.9µM*	-11%
FC(F)(F)c1cc(Sc2ccccc2)nc(-c2ccccn2)n1	17%	nt	nt	nt	nt	nt
CCOC(=O)N1CCN(c2cc3[nH]c(=S)[nH]c3cc2F)CC1	-22%	0%	-10%	-4%	?	1%
O=c1cnnc(SCCc2ccccc2)[nH]1	6%[11.4 µM]	?	7.9µM*	-19%	4µM*	?
Cc1ccc2nc3c(cc(C(=O)NCc4ccccc4)c(=N)n3CCCn3ccnc3)c(=O)n2c1	nt	nt	0.5µM*	?	17%	?
CCC(c1nnnn1Cc1ccco1)N(Cc1ccccc1OC)Cc1cc2cc(C)ccc2[nH]c1=O (stereo not drawn)	-6%	-13%	28%	-3%	-28%	-11%
Fc1ccc([C@H]2CCNCC2COc2ccc3c(c2)OCO3)cc1 (stereo partly drawn)	0%	-2%	nt	nt	-2%	2%
Oc1c([C@H](Nc2ccccn2)c2ccccc2)ccc2cccnc12	27%[11.4 µM]	-2%[11.5 µM]	-14%[11.4 µM]	?	-15%[11.4 µM]	1%[11.5 µM]
O=C(Nc1nnc(COc2ccc(Cl)cc2)s1)c1cccs1	1%	1%	25%	-2%	16µM*	0%
COc1ccc(-c2nc(C(N)=O)c3[nH]c(=O)n(-c4cccc(Cl)c4)c3n2)cc1OC	4%[2.29 µM]	-3%	i	-6%	-5%	-3%
COc1cccc(Cn2c(=O)c(-c3ccccc3)nc3cncnc32)c1	9%	-12%	20µM*	-3%	-6%	-14%
O=C(CSCC(=O)Nc1ccccc1)N/N=C/c1c(O)ccc2ccccc12	-11%	nt	nt	nt	nt	nt
CCCCCC/C=C\CCCCCCCc1cccc(O)c1C(=O)O	?	-7%	nt	nt	1.6µM*	-11%
O=C(Nc1ccc2c(c1)OCO2)C1Cc2ccccc2CN1S(=O)(=O)c1cccs1 (stereo not drawn)	-28%	-9%	25µM*	-7%	?	-15%
COc1cc2c(cc1OC)-c1c(OC)c(OC)cc3ccnc(c13)C2=O	0%	?	32µM*	?	-1%[25.6 µM]	-7%
Cc1ccc2nsnc2c1S(=O)(=O)N1CCCC1	0%	1%	1%	-1%	2%	2%
COc1ccc(-n2c(=O)c(-c3cc(F)cc(F)c3)nc3cnc(N4CCNCC4)nc32)cc1	41%	nt	3.2µM*	2%	3%	?
CC(NS(=O)(=O)c1ccc(OCC(=O)N2CCOCC2)c(Cl)c1)c1ccccc1 (stereo not drawn)	-3%	-4%	5%	2%	12%	-1%
NS(=O)(=O)c1ccc(N=Nc2nc3[nH]cnc(=S)c3[nH]2)cc1	7%[11.4 µM]	-1%[11.5 µM]	6%[11.4 µM]	-3%[11 µM]	?	3%[11.5 µM]
O=C(Nc1cccc(-c2cnc3ccccc3n2)c1)c1ccco1	11%	-3%	32µM*	-7%	-11%	0%
O=C(O)CCC(=O)Nc1ccc2ccccc2c1	-4%[11.4 µM]	6%[11.5 µM]	6%[11.4 µM]	3%[11 µM]	0%[11.4 µM]	-1%[11.5 µM]
O=C1c2ccccc2NC(c2ccc(Cl)cc2Cl)N1O (stereo not drawn)	?	1%	-18%	-4%	16µM*	1%
c1ccc(Cc2nnc3sc(-c4ccco4)nn23)cc1	-15%	-3%	16µM*	-1%	?	-13%
CCCN=Cc1sc2ccc(OCC)cc2c1O	?	-7%	16µM*	-9%	-25%	-7%
O=C(CSCc1nc2ccccc2[nH]1)N1CCN(c2cccc(Cl)c2)CC1	24%	-7%	-10%	-6%	9%	-6%
SMILES	15-hLO-2 inh	Casp1 inh	Tau filament bind	Hsp90 Hop PPI	ALOX15 inhib	Casp7 inh
Cc1cccc(-n2c(SCC(=O)Nc3nnc(C)s3)nnc2-c2ccoc2C)c1	-1%	-4%	16µM*	?	-16%	-1%
CCN(CC)CC(=O)c1ccc(-c2ccccc2)cc1	-3%	2%	?	-2%	-14%	-3%
O=C(CSc1nnc(-c2ccccc2)o1)c1nnc(-c2ccccc2)o1	-27%	-11%	4µM*	-19%	20µM*	-22%
COc1ccc(C(C#N)N2N=C(C)CC2(C)C)cc1OC (stereo not drawn)	2%	nt	nt	nt	nt	nt
O=C(C1CCCCC1)N1CCCC(c2nc3c(nnn3Cc3ccccc3)c(=O)[nH]2)C1 (stereo not drawn)	-12%	-2%	5%	1%	16µM*	-5%
O=C(Nc1nc(-c2ccco2)cs1)c1ccccc1	-16%	-4%	?	-11%	16µM*	-7%
COc1ccc(OCCC(=O)OCC(=O)NCc2ccco2)cc1	-5%	-4%	8%	-11%	13µM*	-5%
Cc1ccc2[nH]c(=S)cc(C)c2c1	13µM*	-3%	5%	2%	3.2µM*	-5%
COc1ccc(-n2c(=O)cc(N3CCN(Cc4ccccc4)CC3)[nH]c2=O)cc1	nt	1%	-2%	-3%	4%	0%
N=c1c(C(=O)NC2CCCC2)cc2c(=O)n3ccccc3nc2n1C1CCCC1	-16%	nt	nt	nt	nt	nt
COc1ccccc1NCCC(=O)OCC(=O)NCc1ccco1	-13%	-2%	-15%	-8%	?	-10%
O=C(Nc1ccccc1)Nc1cccc(Cl)c1	0%	nt	nt	nt	nt	nt
CCOC(=O)c1ccc(-n2[nH]c(-c3ccccc3)cc2=O)cc1	-28%	-1%	16µM*	-11%	-20%	-1%
Cc1ccc(-n2c(N)c(-c3nc4ccccc4n3C)sc2=S)cc1	-3%	-5%	136%	-7%	3.2µM*	-3%
CCCCCCSC1=C(C#N)C(c2ccc(C)o2)CC(=O)N1 (stereo not drawn)	?	-3%	12%	4%	25µM*	-4%
COC(=O)[C@@H]1C[C@@]2(O)[C@H](O)[C@H](O)[C@H](O)C[C@H]2N1Cc1ccc(C(F)(F)F)cc1	4%	1%	nt	nt	nt	0%
CN(C)C(=O)c1ccc(-c2nc(Nc3ccncc3)c3ccccc3n2)cc1	11%	1%	-1%	-4%	-15%	-2%
COC(=O)c1ccc2c(c1)C(C)(C)C(/C=C/c1ccc(OC)c(OC)c1OC)=[N+]2C	13µM*	nt	nt	nt	nt	nt
Cc1cc(Cl)cc2c1NC(=O)[C@]21[C@@H]2C(=O)N(Cc3ccccc3)C(=O)[C@@H]2[C@@H]2CCCN21	-13%	-11%	25µM*	-17%	?	-8%
CCOC(=O)c1oc2cc(O)ccc2c(=O)c1-c1csc(C)n1	-1%	0%	5%	-1%	2%	0%
Cc1ccc(-n2nc3cc(C)c(N)cc3n2)cc1	-24%	nt	nt	nt	nt	nt

Screening data from PubChem BioAssay.
